# Assay outcomes deposited in PubChem by National Center for Advancing Translational Sciences (NCATS).
# Rows were chosen to be rich in hits. Some 18% of all compounds tested hit in one or more screens of this group.
# TDP1 inh: TDP1 (human) enzyme inhibition | Q9NUW8 | recombinant TDP1, AlphaScreen DNA substrate cleavage | Potency, µM (top dose mostly 130 µM), inactives show at the top dose activity change, negative = inhibition, usual class: inhibitors | 0.28% of 350,000 active; also: nearly all actives have a fitted effect of over 40% in size
#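 Here, a 5' biotin and 3' phosphotyrosine-FITC DNA oligonucleotide reports Tdp1 activity: intact substrate bridges AlphaScreen beads, while cleavage leaves a 3' phosphate and drops signal. All incubations at room temperature.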
# GCN5L2 inh: GCN5L2 (KAT2A) acetyltransferase inhibition; 0.21% of 390,000 active; Potency, µM (highest dose often 58.9 µM), for the others: at the top dose activity change, negative = inhibition, most hits filed as inhibitors; GCN5L2 HAT assay, ThioGlo1 CoA-SH fluorescence
#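 Free CoA generated was detected with ThioGlo1 (50uM) fluorescence at Ex340nm/Em540nm, read immediately and after 20 min at room temperature. Enzyme, 20 nM in HEPES pH 7.5 buffer, saw compounds 15 min before adding 75uM H3(1-25) peptide and 70uM acetyl-CoA.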
# TDP1 cell noCPT: qHTS for Inhibitors of human tyrosyl-DNA phosphodiesterase 1 (TDP1): qHTS in cells in absence of CPT; DT40 Tdp1-/- hTDP1 cells, no CPT, ATP luminescence, 48 h; 15% of 420,000 active; Potency, µM (titrated, usually from 46.2 µM), for the others: top-dose activity change, negative = growth inhibition, hits mostly inhibitors; also: nearly all actives have a fitted effect of over 55% in size
#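 Seeded 400 DT40-hTDP1 cells/well (vehicle DMSO, no 20 nM CPT); pinned compounds; ≥48 hr at 37 °C; CellTiter-Glo luminescence as viability measure.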
# TDP1 cell CPT: growth inhibition of DT40 Tdp1-/-;hTDP1 cells with camptothecin (screen for TDP1 inhibitors). chicken DT40 Tdp1-/-;hTDP1 cells + 20 nM CPT, ATP luminescence, 48 h. Potency, µM (top dose mostly 46.2 µM), inactives show at the highest dose activity change, negative = growth inhibition, most hits filed as inhibitors. 12% of 420,000 active. AID 686979; also: nearly all actives have a fitted effect of over 55% in size
#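 Cell growth measured by CellTiter-Glo luminescence after a minimum 48 h, 37 C compound exposure with 20 nM CPT in Tdp1-knockout DT40 cells stably expressing hTDP1, seeded 400/well; qHTS titration format.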
# VDR inhibitor: blocks the human vitamin D receptor | P11473 | VDR-SRC2-3 peptide fluorescence polarization, 2 h | Potency, µM, for the others: max response, negative = inhibition, usual class: inhibitors | 0.93% of 400,000 active
#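 Reagent solutions, kept cold and dark, are dispensed first; compounds are then pinned in at 23 nl, plates briefly spun, and incubated 2 h at ambient temperature. Inhibition of VDR–SRC2-3 peptide binding is read by fluorescence polarization.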
# PLK1 PBD block: inhibitors of human PLK1 polo-box domain binding. P53350. Plk1 PBD binding of FITC phosphopeptide, fluorescence polarization. Potency, µM, inactives show max response, negative = inhibition, hits mostly inhibitors. 2.8% of 360,000 active. AID 720504; also: series mostly up to about 57 µM; nearly all actives have a fitted effect of over 65% in size
# Target sequence (P53350 whole entry, looked up, the tested form may be a part): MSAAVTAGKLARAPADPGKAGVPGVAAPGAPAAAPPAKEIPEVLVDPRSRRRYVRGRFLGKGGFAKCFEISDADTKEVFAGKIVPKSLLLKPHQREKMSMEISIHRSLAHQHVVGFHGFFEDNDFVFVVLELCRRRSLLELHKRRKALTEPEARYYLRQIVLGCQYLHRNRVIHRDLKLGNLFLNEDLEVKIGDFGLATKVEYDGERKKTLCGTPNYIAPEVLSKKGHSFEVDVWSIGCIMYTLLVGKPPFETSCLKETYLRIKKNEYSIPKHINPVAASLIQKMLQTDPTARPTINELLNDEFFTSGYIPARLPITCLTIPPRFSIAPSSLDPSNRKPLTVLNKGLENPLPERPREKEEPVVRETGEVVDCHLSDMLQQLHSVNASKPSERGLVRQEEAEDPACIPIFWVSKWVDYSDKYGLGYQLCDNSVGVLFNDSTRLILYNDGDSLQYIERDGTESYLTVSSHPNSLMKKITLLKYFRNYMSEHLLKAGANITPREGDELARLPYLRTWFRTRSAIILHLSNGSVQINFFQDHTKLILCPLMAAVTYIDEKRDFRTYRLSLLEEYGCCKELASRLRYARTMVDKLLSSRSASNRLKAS
# Active calls of the source: *; ? = inconclusive; / = not tested or not shown; [ ] = dose if it differs, or a comment. Calls follow the shape of the dose curve; as a rule, active = well fitted curve in the direction sought with a large enough effect; inconclusive = small, poorly fitted or top-dose-only effect, or another doubt; inactive = no such curve, though single readings can be large; an effect the other way counts as inactive or inconclusive. % is scaled to controls: 0 for no effect and ±100 for the full control effect; potency is read from the fitted curve at half-maximal effect.
SMILES,TDP1 inh,GCN5L2 inh,TDP1 cell noCPT,TDP1 cell CPT,VDR inhibitor,PLK1 PBD block
O=C(COc1ccc(Cl)cc1)N1CCN(Cc2ccc([N+](=O)[O-])cc2)CC1,0%,-8%,23µM*,?,-7%,-9%
O=C(Nc1ccc2c(c1)OCCO2)c1cccn(Cc2cccc(F)c2)c1=O,3%,-5%,23µM*,21µM*,1%,/
CC[N+]12CCC(CC1)C(=C(c1ccccc1)c1ccccc1)C2,5%,-1%,16µM*,?,-12%,-21%
COC(=O)C1=C(c2ccc(C(C)=O)cc2)C[C@@H]2CC[C@H]1N2C(=O)N1CCCCC1,1%,-3%,16µM*,21µM*,-1%,6%
NC(CCCCCP(=O)(O)O)C(=O)O (stereo not given),9%[56.1 µM],?,/,/,2%,/
Cc1cc(C)cc(NC(=O)CN2C(=O)CN=C(c3ccccc3)c3cc(Cl)ccc32)c1,4%,-13%,?,21µM*,10%,/
Cc1ccc2nc(N3CCN(C)CC3)[nH]c2c1,7%,-9%,1%,-18%,6%,-8%
C=C(C)C(=O)OCC1CO1 (stereo not given),15%,/,/,/,/,/
[Cl][In]([Cl])[Cl],0.5µM*,-16%,-9%[92.5 µM],?,20%,/
COC(=O)C1=C(c2ccc(Cl)c(C(F)(F)F)c2)C[C@@H]2CC[C@H]1N2C,2%,-1%,-13%,?,-14%,-11%
CC(C)(O)[C@@H]1C2OC(=O)[C@@H]1[C@]1(O)C[C@H]3O[C@]34C(=O)O[C@H]2[C@]14C,7%,-3%,-7%,?,4%,/
COC(=O)C1(C(=O)OC)C[C@H](c2ccc(OC)cc2)N(Cc2ccccc2OC)[C@@H]1c1ccccc1,/,/,?,?,/,-18%
O=C1NCN(c2ccccc2)C12CCN(C(c1ccccc1)c1nnnn1Cc1ccccc1)CC2 (stereo not given),/,/,?,?,/,2%
Cn1c(=O)c2c(nc(-c3ccc(N(CCCl)CCCl)cc3)n2C)n(C)c1=O,/,/,26µM*,15µM*,-7%,-4%
NC(=O)c1cn(C2CCCCC2)c2ccccc2c1=O,/,-13%,-8%,?,-1%,-4%
COC(C(=O)C(O)C(C)O)C1Cc2cc3cc(OC4CC(OC5CC(O)C(O)C(C)O5)C(O)C(C)O4)c(C)c(O)c3c(O)c2C(=O)C1OC1CC(OC2CC(OC3CC(C)(O)C(O)C(C)O3)C(O)C(C)O2)C(O)C(C)O1 (stereo not given),/,0%,0.028µM*,0.16µM*,?,/
CC(C)OP(=O)(OC(C)C)C(NCc1ccccc1)c1ccccc1 (stereo not given),3%,-3%,23µM*,?,-5%,-3%
C[C@]12CCC3C(CC[C@H]4C[C@H](O)CC[C@]34C)[C@@H]1CC[C@@H]2C(=O)CO (stereo not given in full),5%,5%,-30%,-24%,-10%,/
CSCCC(c1nnnn1Cc1ccccc1)N1CCC(n2c(=O)[nH]c3ccccc32)CC1 (stereo not given),/,/,1.8µM*,2.9µM*,/,5%
CC1=C(C(=O)O)N2C(=O)[C@@H](NC(=O)CCCC(=O)O)[C@H]2SC1,-4%,-9%,-12%,-4%,-20%,-26%
COC(=O)C1=C(c2ccc3ccccc3c2)C[C@@H]2CC[C@H]1N2C(=O)N1CCCCC1,1%,-12%,1.8µM*,2.3µM*,-9%,-13%
O=C(NCCN1CCC2(CC1)C(=O)NCN2c1cccc(F)c1)c1ccc2ccccc2c1,/,/,?,?,/,4%
CC12CCC3C(CC=C4CC5(CCC43C)OCCO5)C1CCC2=O (stereo not given),-7%,3%,?,?,-18%,-14%
O=C(Nc1ccccc1)c1cc(C2CCCN(C(=O)C3CC3)C2)on1 (stereo not given),/,/,?,?,/,-3%
CCN(CC)S(=O)(=O)c1ccc(C)c(NCC(=O)Nc2ccc(C#N)c(Cl)c2)c1,0%,-6%,15µM*,16µM*,8%,-6%
SMILES,TDP1 inh,GCN5L2 inh,TDP1 cell noCPT,TDP1 cell CPT,VDR inhibitor,PLK1 PBD block
Cc1cc(Oc2cc(NN3CCCCC3)c([N+](=O)[O-])cc2[N+](=O)[O-])ccc1[N+](=O)[O-],/,-7%,?,?,-19%,-8%
CCCCOCN(C(=O)CCl)c1c(CC)cccc1CC,16%,-17%,/,/,?,/
O=c1oc2ccccc2c(O)c1C(c1ccc([N+](=O)[O-])cc1)c1c(O)c2ccccc2oc1=O,7%,22µM*,-5%,?,?,?
CCC(=O)O[C@]1(c2ccccc2)CCN(C)C[C@H]1C,/,/,-29%,6%,/,/
CCOc1ccc2cc(C#N)c(=O)oc2c1,2%,-17%,/,/,3%,/
O=C(N/N=C\C1C(=O)NC(=S)N(c2ccccc2)C1=O)c1ccc(O)cc1 (stereo not given),8%,-13%,9%,11%,5%,-24%
CCOP(=S)(OCC)Oc1ncn(-c2ccccc2)n1,-4%,-43%,/,/,14µM*,/
C[C@H]1CC[C@]2(NC1)O[C@H]1C[C@H]3[C@@H]4CC[C@H]5C[C@@H](O)CC[C@]5(C)[C@H]4CC[C@]3(C)[C@H]1[C@@H]2C,/,/,?,-3%,/,/
O=C(CCc1nc(-c2ccccc2F)no1)N1CCC2(CC1)OCCO2,6%,-3%,?,-2%,12%,0%
O=c1c2ccccc2nc(-c2ccco2)n1-c1ccccc1,2%,-6%,?,?,-1%,-3%
COP(=O)(OC)Oc1ccc(C(O)C(Cl)(Cl)Cl)cc1 (stereo not given),/,0%,-7%,17%,2%,1%
CCOC(=O)c1ccc(NC(=O)c2cccn(Cc3ccc(C)cc3)c2=O)cc1,3%,-4%,-26%,?,-2%,/
O[N+]1=CC=CCC1=S.On1ccccc1=S.[Zn],/,10%,0.15µM*,0.033µM*,45µM*,/
CC(Cc1ccccc1Sc1ccc(O)cc1)N(C)C (stereo not given),7%,-11%,21µM*,?,-2%,-13%
COC(=O)c1cc(NC(=O)Cn2nc(-c3ccccc3)c3c(c2=O)CCCC3)cc(C(=O)OC)c1,0%,-10%,18µM*,?,0%,/
COc1cc(OC)c2c(c1)OC(c1ccc(OC)c(OC)c1)C(O)C2 (stereo not given),8%,-4%,-26%,-29%,1%,/
O=C(c1ccccc1)C(CN1CCCC1)c1ccccc1 (stereo not given),-2%,-2%,1.6µM*,1.8µM*,?,-12%
Cc1cccc(N2C(=O)/C(=C/c3ccc(CN(CCC#N)S(C)(=O)=O)o3)C(=O)NC2=S)c1,-2%,-14%,-6%,-3%,?,7.5µM*
Cc1ccc2c(c1)C1CN(C)CCC1N2C(=O)c1cn(-c2ccccc2)nc1-c1ccccc1 (stereo not given),5%,-4%,16µM*,?,-4%,-6%
